From PubChem
Giardia kill = Small Molecules that selectively kill Giardia lamblia: qHTS | Giardia lamblia trophozoite viability | activity change, % at 7.66 µM, hits read low | actives 0.15% (n = 340,000) | AID 540267, 2011; in the data active = activity change below about -80%; inconclusive = between about -30% and that limit;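 note: parasites exposed to compound for two days anaerobically before the ATP read; % is set by controls: 0 for no effect and ±100 for the full control effect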
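Viability, read as ATP luminescence: trophozoites at 100 cells/well, compound added, 48 hrs anaerobic at 37 deg C, then 15-30 min room-temperature development before reading.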
miR-21 act = qHTS Assay for Modulators of miRNAs and/orActivators of miR-21. HeLa miR-21 FLuc reporter, luciferase, 48 h. Potency, µM (series often up to 38.3 µM), for inactives: at the highest dose activity change, positive = activation, hits mostly activators. 340,000 tested, under 10 active;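 note: % of control where 0% means no effect; miR-21 action dims this reporter so a rising signal means less miR-21 action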
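Using DMEM plus 10% FBS, HeLa miR-21-FLuc cells are incubated with test compounds (final up to about 40uM) for 48 hours; firefly luciferase signal is then imaged following reagent-mediated lysis.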
ERG-DNA inh = qHTS for Small Molecule Inhibitors of the ERG Ets/DNA interaction; Transcriptional regulator ERG (Homo sapiens), P11308; fluorescence polarization, His-ERG Ets domain / labelled DNA; Potency, µM (series often up to 76.9 µM), without a hit: at the top dose FP activity, negative = inhibition, usual class: inhibitors; actives 0.028% (n = 370,000); AID 624246, 2012; active = well fitted inhibition curve with a large enough effect in the polarisation, with a control signal flat; inconclusive = small, poorly fitted or top-dose-only effect, or effect the other way, or a change in a side signal; inactive = no such curve, though single readings can be large or run the other way; the % refers to the polarisation;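 note: polarization taken with two DNA probes labelled with fluorescein and Texas red; potency is the fitted concentration of half-maximal effect; % of control where 0% means no effect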
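His-tagged ERG Ets domain (1 uM in the protein solution; 300mM KCl, 50mM Tris-HCl, 1mM EDTA, 1mM DTT, pH 7.5) received compound, then a probe mix of 5 nM fluorescein-DNA and 100nM Texas-615-DNA. Fluorescence polarization was read for both dyes.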
PINK1 modulator = A Quantitative High throughput Screen to Identify Chemical Modulators of PINK1 Expression; PINK1 immunofluorescence, high-content cytometry, 24 h; Potency, µM (highest dose often 76.6 µM), without a hit: at the highest dose activation (PINK1 increase), hits mostly activators; actives 0.2% (n = 410,000); active = well fitted activation curve with a large enough effect; inconclusive = small, poorly fitted or top-dose-only effect; cell line not stated here; note: potency is the fitted concentration of half-maximal effect; % of control where 0% means no effect; nearly all actives have a fitted effect of over 65% in size
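Cells are seeded, rested 12 hours, then given compound at five concentrations or DMSO for 24 hours. After fixation, blocking and antibody staining, PINK1 amount and mitochondrial localization are scored; CCCP serves as control.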
ALOX12 inh = Primary qHTS assay for inhibitors of human arachidonate 12S-lipoxygenase (ALOX12): Round 2 | Potency, µM (top dose mostly 108 µM), inactives show top-dose activity change, negative = inhibition, hits mostly inhibitors | Polyunsaturated fatty acid lipoxygenase ALOX12 (Homo sapiens), P18054 | AID 1671190, 2021 | actives 1.1% (n = 580,000) | purified 12hLO, xylenol orange hydroperoxide absorbance; note: potency is the fitted concentration of half-maximal effect; % is set by controls: 0 for no effect and ±100 for the full control effect
Target sequence (P18054 whole entry, looked up): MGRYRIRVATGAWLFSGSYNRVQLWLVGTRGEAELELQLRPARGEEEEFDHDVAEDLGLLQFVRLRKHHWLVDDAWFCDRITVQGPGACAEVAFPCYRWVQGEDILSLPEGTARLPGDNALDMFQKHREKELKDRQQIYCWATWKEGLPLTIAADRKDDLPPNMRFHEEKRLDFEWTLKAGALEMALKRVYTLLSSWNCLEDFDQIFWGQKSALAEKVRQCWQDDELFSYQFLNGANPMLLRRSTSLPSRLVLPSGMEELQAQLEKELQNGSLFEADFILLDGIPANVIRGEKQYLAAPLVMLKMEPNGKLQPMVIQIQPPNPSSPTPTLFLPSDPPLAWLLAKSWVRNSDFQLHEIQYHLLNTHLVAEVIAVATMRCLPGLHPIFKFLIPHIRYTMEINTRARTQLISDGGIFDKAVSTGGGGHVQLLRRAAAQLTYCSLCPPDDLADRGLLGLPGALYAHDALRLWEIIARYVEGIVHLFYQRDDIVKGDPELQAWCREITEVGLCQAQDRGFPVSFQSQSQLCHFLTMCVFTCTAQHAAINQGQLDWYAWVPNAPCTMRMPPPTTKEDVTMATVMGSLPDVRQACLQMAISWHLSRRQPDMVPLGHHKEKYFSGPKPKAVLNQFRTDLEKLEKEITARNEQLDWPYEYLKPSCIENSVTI
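Purified human 12hLO at 150 nM in 25 mM Hepes, 0.01% Triton X-100, pH 7.0, preincubated 15 min at room temperature with compound. Reaction started with 40 uM arachidonic acid, 30 min at room temperature. Hydroperoxide measured by Fe-xylenol orange, 573/405 nm absorbance ratio.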
PTHR1 agonist = qHTS for PTHR1 Agonists: Primary Screen | Parathyroid hormone/parathyroid hormone-related peptide receptor (Homo sapiens), Q03431 | HEK293 GP2 PTHR1 cells, GloSensor cAMP luminescence, 1 h | Potency, µM (titrated, usually from 115 µM), without a hit: at the highest dose activation, actives largely listed as activators | actives 0.075% (n = 410,000) | AID 743266, 2014; note: potency is the fitted concentration of half-maximal effect; nearly all actives have a fitted effect of over 55% in size
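HEK-293-derived GP2 cells expressing PTHR1 and a GloSensor cAMP reporter, 3,000/well, plated overnight, given luciferin plus IBMX (each 0.5 mM as added) for 1 h at 37 °C, then compound for 1 h at 37 °C. Luminescence was read after 15 min at room temperature.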
* hit, by the source's call; [ ] = dose if it differs, or a comment. A selection: hits, their analogues and other compounds. The true share with any hit is near 1.3%. Unless noted, calls come from the whole dose curve; as a rule, active = well fitted curve in the direction sought with a large enough effect; inconclusive = small, poorly fitted or top-dose-only effect, or another doubt; inactive = no such curve, though single readings can be large; an effect the other way counts as inactive or inconclusive.

How did CC(C)C(NC(=O)CSc1nc2cc([N+](=O)[O-])ccc2o1)c1ccccc1 (stereo not given) do in these assays?
ALOX12 inh: -38%

Results for O=C(NC1CC1)C1CN(c2cccc(Cl)c2)C(=O)N1 (stereo not given) ?
ALOX12 inh: 42%[176 µM]

What do the screens show for `CC(C)N(C(=O)[C@H]1C[C@H](CC(=O)NCC23CC4CC(CC(C4)C2)C3)C(=O)N2CCc3c([nH]c4ccc(Cl)cc34)[C@]12C)C(C)C`?
Giardia kill: 17; ERG-DNA inh: -15%; PINK1 modulator: 35µM*; ALOX12 inh: -17%; PTHR1 agonist: inactive

What do the screens show for `O=C1C(=O)c2cccnc2-c2ncccc21`?
PINK1 modulator: -1%; ALOX12 inh: 4µM*; PTHR1 agonist: -48%

What do the screens show for `Cc1ccnc(Nc2nc(-c3ccc(O)c(O)c3)cs2)c1`?
Giardia kill: -27; miR-21 act: -74%; ERG-DNA inh: -6%; PINK1 modulator: 21%; ALOX12 inh: 0%; PTHR1 agonist: -37%

How did O=[N+]([O-])c1nn(-c2ccc3c(c2)OCCO3)n(O)c1=NCc1ccccc1Cl do in these assays?
Giardia kill: inconclusive; miR-21 act: -50%; PINK1 modulator: 2%[38.3 µM]; ALOX12 inh: 3%; PTHR1 agonist: -5%

What do the screens show for `C/C(=N/NC(N)=S)C1=CC(C)(C)CCC1`?
ALOX12 inh: 6.3µM*

What do the screens show for `O=C(NC(NNc1ccc([N+](=O)[O-])cc1)(C(F)(F)F)C(F)(F)F)c1ccc(Cl)cc1`?
Giardia kill: 4; miR-21 act: 14%; ERG-DNA inh: 6%; PINK1 modulator: inconclusive; ALOX12 inh: 35µM*; PTHR1 agonist: -44%

What do the screens show for `Cc1ccccc1C(=O)N1CCC(N2CCCCCC2=O)CC1`?
ALOX12 inh: 89µM*

How did Cc1cc(C)cc(NC(=O)COC(=O)c2nn(-c3ccccc3)c(=O)c3ccccc23)c1 do in these assays?
ALOX12 inh: -44%

How did C/C(=N\Nc1nc(C)cc(C)n1)c1ccc([N+](=O)[O-])cc1 do in these assays?
ALOX12 inh: 16%

Results for COc1ccc(-c2csc(NC3CCCCC3)n2)c(OC)c1 ?
Giardia kill: 5; miR-21 act: -39%; ERG-DNA inh: 5%; PINK1 modulator: 5%; ALOX12 inh: inconclusive; PTHR1 agonist: inactive

How did CCCCCC1=CCC/C1=N\NC(=O)c1ccco1 do in these assays?
ALOX12 inh: -2%

How did O=C(Nc1ccc(Cl)cc1)Nc1nnc(CSCc2ccc(Cl)cc2)s1 do in these assays?
Giardia kill: 10; miR-21 act: -4%; ERG-DNA inh: 10%; PINK1 modulator: 11µM*; ALOX12 inh: 1%; PTHR1 agonist: -44%

How did Cc1cnc(CNc2ncncc2-c2ccccc2C(F)(F)F)cn1 do in these assays?
PINK1 modulator: 0%; ALOX12 inh: 22µM*

What do the screens show for `Cc1ccc(S(=O)(=O)N(CC(=O)NCCSc2ccccn2)c2cc(C)cc(C)c2)cc1`?
Giardia kill: -7; miR-21 act: 1%; ERG-DNA inh: -3%; PINK1 modulator: 0%; ALOX12 inh: inconclusive; PTHR1 agonist: -12%

What do the screens show for `COc1cc(C2C3CN(C)CC=C3C(C#N)=C(N)C2(C#N)C#N)ccc1OC(C)C` (stereo not given)?
Giardia kill: 8; miR-21 act: -8%; ERG-DNA inh: 3%; PINK1 modulator: 40µM*; ALOX12 inh: -22%; PTHR1 agonist: -2%[57.5 µM]

How did CC(C)CC(=O)C1=C(O)C(=O)N(Cc2ccccc2)C1c1ccccc1 (stereo not given) do in these assays?
Giardia kill: -20; miR-21 act: -2%; ERG-DNA inh: 5%; PINK1 modulator: 0%; ALOX12 inh: -20%; PTHR1 agonist: inactive

How did CN(C)c1ccc(/C=C/c2cc[n+]([O-])cc2)cc1 do in these assays?
miR-21 act: -47%

What do the screens show for `CC(C)N(C(=O)NC(=O)Nc1ccc(S(=O)(=O)N2CCCC2)cc1)S(C)(=O)=O`?
Giardia kill: 6; miR-21 act: -3%; ERG-DNA inh: -5%; PINK1 modulator: 0%; ALOX12 inh: -5%; PTHR1 agonist: -8%

Results for COc1ccc(-c2csc(Nc3ncccc3C)n2)cc1OC ?
Giardia kill: -16; miR-21 act: -48%; ERG-DNA inh: -8%; PINK1 modulator: 6%; ALOX12 inh: inconclusive; PTHR1 agonist: -25%[57.5 µM]

What do the screens show for `Oc1ccc(C[C@H]2CNC(=S)N2CC2CCCN2C[C@H](Cc2ccccc2)N2C[C@H](Cc3ccc(O)cc3)N(CC3CCCCCC3)C2=S)cc1` (stereo not given in full)?
Giardia kill: -5; ERG-DNA inh: 10%; PINK1 modulator: 0%; ALOX12 inh: 11µM*; PTHR1 agonist: 7%

How did Cc1nnc(NC(=O)c2sc3ccccc3c2Cl)s1 do in these assays?
Giardia kill: -84*; miR-21 act: 27%; ERG-DNA inh: -7%; PINK1 modulator: 1%; ALOX12 inh: 0%[57.4 µM]; PTHR1 agonist: -32%

What do the screens show for `COC(=O)c1ccc(C(=O)OC)c(NC(=O)CSc2cccc[n+]2[O-])c1`?
Giardia kill: -5; miR-21 act: 6%; ERG-DNA inh: 6%; PINK1 modulator: -4%; ALOX12 inh: -17%; PTHR1 agonist: -35%

Results for Cc1ccc(NC(=O)CSc2ncc(S(=O)(=O)c3ccc(C(C)C)cc3)c(=O)[nH]2)cc1C ?
miR-21 act: -9%; ERG-DNA inh: -5%; PINK1 modulator: -1%; ALOX12 inh: 45µM*; PTHR1 agonist: -16%

How did O=C(/C=C1\NC2(CCCC2)Cc2ccccc21)C(=O)N/N=C/c1ccc(O)c(O)c1 do in these assays?
Giardia kill: 2; miR-21 act: 7%; ERG-DNA inh: 0%; PINK1 modulator: -3%; ALOX12 inh: 35µM*; PTHR1 agonist: -92%

What do the screens show for `CCOc1ccc(CCN2C(=S)N([C@@H](CC(C)C)CN3CCCC3CN3C(=S)NC[C@@H]3CC(C)C)C[C@@H]2Cc2ccccc2)cc1` (stereo not given in full)?
Giardia kill: 7; ERG-DNA inh: 7%; PINK1 modulator: 0%; ALOX12 inh: 14µM*; PTHR1 agonist: -18%

Results for CCCN(CCC)S(=O)(=O)c1ccc(NC(=O)C2CCCO2)cc1 (stereo not given) ?
Giardia kill: 3; miR-21 act: -4%; ERG-DNA inh: -1%; PINK1 modulator: -1%; ALOX12 inh: 0%; PTHR1 agonist: inactive

How did Cn1sc(NC(=O)c2ccccc2Cl)nc1=O do in these assays?
Giardia kill: -5; miR-21 act: -12%; ERG-DNA inh: 1%; PINK1 modulator: -2%; ALOX12 inh: 45µM*; PTHR1 agonist: inactive
